Among all 290,000 compounds or so, about 3,000 (1%) were called active. The full list was thinned out, with actives kept by preference. Unmarked numbers belong to inactive results. Rule as the data show it: active = inhibition mostly above about 36% (no sharp cut-off); inactive = mostly below about 34%.
experiment: NOD1 signaling inhibitors, primary screen, cell-based, luminescence, uHTS (AID 1578); conditions: NOD1-driven NF-kB luciferase reporter cells, at 4 µM, hits give high values;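 also: HEK-293T reporter cells stimulated with the NOD1 agonist gamma-tri-DAP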

First: NC(=O)c1c(NC(NC(=O)c2ccco2)(C(F)(F)F)C(F)(F)F)sc2c1CCCC2
Second: CN(C)C(=O)c1cc(C(=O)c2ccc(C(F)(F)F)cc2F)c[nH]1
The inhibition of the first is lower: -24.2% for the first, 21.8% for the second.

First: O=C(COC(=O)c1cc(-c2ccc(Cl)s2)nc2ccccc12)NCc1ccco1
Second: O=C(CN(Cc1ccccc1)C(=O)CCC(=O)Nc1nccs1)NCc1ccco1
The inhibition of the first is higher: -9.8% for the first, -21.9% for the second.

First: C=CCCC(=O)NC1CC(C)(C)Cc2c1cnn2-c1ccc(OC)cc1 (stereo unspecified)
Second: COc1ccc(NC(=O)CSc2nn3c(=O)c(C)nnc3s2)cc1
The inhibition of the first is higher: -7% for the first, -19.6% for the second.

Compared with `Clc1ccccc1N1CCN(c2ncnc3nc[nH]c23)CC1`, `c1ccc2c(c1)CCN(c1ncnc3nc[nH]c13)C2` is lower in inhibition: -13.5% for the first, -40.8% for the second.

Going from `CC1Cc2ccccc2N1c1ncnc2c1nnn2Cc1ccccc1` (stereo unspecified) to `CN1CCN(c2ccccc2NC(=S)NC(=O)c2cc3ccccc3o2)CC1`, the inhibition rises from -0.2% to 5.8%.

Compared with `Cc1ccccc1Oc1ncnc(N)c1[N+](=O)[O-]`, `CCOc1ccccc1NC(=O)Nc1cnccn1` is higher in inhibition: 4.6% for the first, 11.8% for the second.

First: O=C(CCNC(=O)N1CCn2c1nc1ccccc12)NCc1ccc(Cl)cc1
Second: O=C(CN1C(=O)c2ccccc2C1=O)Oc1ccc(Cl)cc1
The inhibition of the first is lower: -26.9% for the first, -14.3% for the second.

Going from `Cc1cccc(OCCOC(=O)C2CCN(S(=O)(=O)c3ccc(C)c(C)c3)CC2)c1` to `O=C(CNCc1ccc(F)cc1)Nc1ccc(S(=O)(=O)N2CCOCC2)cc1`, the inhibition falls from -9.6% to -26.8%.

Compared with `CCN(CC(=O)NC1CCS(=O)(=O)C1)S(=O)(=O)c1ccc(C)cc1C` (stereo unspecified), `Cc1ccc(CNC(=O)C2CCCN(S(=O)(=O)c3c(C)[nH]c(=O)[nH]c3=O)C2)cc1` (stereo unspecified) is higher in inhibition: -12% for the first, -3.9% for the second.

Going from `Cc1c(CCC(=O)NCCC(=O)O)c(=O)oc2cc3occ(-c4ccccc4)c3cc12` to `Cc1c(CC(=O)NCCCC(=O)O)c(=O)oc2cc3occ(-c4ccccc4)c3cc12`, the inhibition rises from -7.4% to -6.5%.

Going from `O=C(c1cccnc1)N1CCc2ccccc2C1` to `O=C(c1ccncc1)N1CCc2ccccc2C1`, the inhibition falls from -0.9% to -32.9%.

First: COCCn1nnnc1C(CC(C)C)N1CCN(c2ccccc2)CC1 (stereo unspecified)
Second: O=C(CSc1nnc(C2COc3ccccc3O2)o1)N1CCN(c2ccccc2)CC1 (stereo unspecified)
The inhibition of the first is lower: -24.8% for the first, -24.7% for the second.

Going from `CN1C(=O)N(C)c2ccc(C=O)c3cccc1c23` to `CN1c2cccc3cccc(c23)N(C)C1(C)C`, the inhibition rises from -32.8% to 9.4%.

First: CC(CCc1ccccc1)NC(=O)Cn1cccc1C(=O)c1ccccc1 (stereo unspecified)
Second: CCOc1ccc(C(=O)NC(=S)N(Cc2ccccc2)Cc2ccccc2)cc1
The inhibition of the first is lower: -9.7% for the first, 51.4% for the second.

First: Cc1nc2ccc(NC(=O)c3ccc(S(=O)(=O)N(C)c4ccccc4)cc3)cc2s1
Second: Cc1nc2ccc(NC(=O)c3ccc(Cl)c(S(=O)(=O)N(C)c4ccccc4)c3)cc2s1
The inhibition of the first is lower: 17.6% for the first, 51.8% for the second.

First: CN(c1ccccc1)S(=O)(=O)c1ccc(Cl)c(C(=O)Nc2ccc(-c3nc4ccccc4[nH]3)cc2)c1
Second: Cc1nc2ccc(NC(=O)c3ccc(S(=O)(=O)N(C)C)cc3)cc2s1
The inhibition of the first is higher: 4.8% for the first, -37.4% for the second.

Going from `COc1ccc(CCNC(=O)CCS(=O)(=O)c2ccc3c(c2)oc(=O)n3C)cc1OC` to `O=C(Cn1c(=O)oc2ccccc21)NC(=O)NCc1ccco1`, the inhibition rises from -25.6% to -3.9%.

First: O=C(COc1ccc(Cl)cc1Cl)NC(=S)N1CCCc2ccccc21
Second: CC(C)C(=O)NC(=S)N1CCc2ccccc21
The inhibition of the first is higher: 28.6% for the first, -40.2% for the second.

First: CC(C)NC(=O)c1ccc2c(c1)N(CC(=O)N1CCCCC1)C(=O)C(C)(C)O2
Second: COC(=O)CC1(C(=O)OC)Oc2ccc(Br)cc2C(=O)N1c1cc(Cl)cc(Cl)c1 (stereo unspecified)
The inhibition of the first is higher: 1.4% for the first, -11.1% for the second.

Going from `O=C(CSc1nnnn1-c1ccccc1)Nc1ncc(Cc2cccc(Cl)c2Cl)s1` to `Cn1nnnc1SCC(=O)Nc1nc(-c2ccc(F)c(F)c2)cs1`, the inhibition falls from -16.9% to -20.9%.

Compared with `Cc1ccc(C)c(NC(=O)C2CC(O)CN2C(=O)OCc2ccccc2)c1` (stereo unspecified), `COC(=O)Nc1ccc2c(c1)N(C(=O)CCCl)c1ccccc1S2` is lower in inhibition: 4.8% for the first, 3.3% for the second.

First: CC(=O)Nc1nonc1NC(=O)CSc1ccccn1
Second: Cc1nonc1NC(=O)CSc1ccccn1
The inhibition of the first is lower: 2.6% for the first, 4% for the second.

First: COc1ccc(NC(=O)Nc2cnccn2)c(OC)c1
Second: Cc1cccc(C(=O)NC(=S)NCc2cccnc2)c1
The inhibition of the first is higher: -27.1% for the first, -31.1% for the second.

First: COc1ccc(C(=O)NNC(=O)C(=O)/C=C(\O)c2ccc(C)cc2)cc1
Second: CCN(CC)C(=S)NC(=O)c1ccc(F)cc1
The inhibition of the first is higher: 0.6% for the first, -25% for the second.

First: O=C(NCCCN1CCOCC1)c1cccc(S(=O)(=O)Nc2cc(Cl)ccc2Cl)c1
Second: CC1CN(C(=O)CCC(=O)NCCCN2C(C)CCCC2C)c2ccccc2O1 (stereo unspecified)
The inhibition of the first is lower: -34.3% for the first, 26.4% for the second.

`Cc1sc2ncnc(SCC(=O)Nc3nc(-c4ccc(F)c(F)c4)cs3)c2c1C` showed an inhibition of -40.3%.

In the case of `CC1Cc2ccccc2N1c1ncnc(N)c1[N+](=O)[O-]` (stereo unspecified), the inhibition is reported as 96.2% (active).
With `CC1Cc2ccccc2N1c1ncnc2nc[nH]c12` (stereo unspecified) the inhibition was 71.8% (active).
In the case of `Cc1c(CCC(=O)NCCCCCC(=O)O)c(=O)oc2cc3occ(-c4ccccc4)c3cc12`, the inhibition is reported as 34.3% (active).
In the case of `O=C(c1cncc(Br)c1)N1CCc2ccccc2C1`, the inhibition is reported as 80.2% (active).
For `CN1c2ccc(C=O)c3c(C=O)ccc(c23)N(C)C1(C)C`, the inhibition was 72% (active).
In the case of `CC(Oc1ccc(Cl)cc1Cl)C(=O)NC(=S)N1CCc2ccccc21` (stereo unspecified), the inhibition is reported as 102% (active).
For `O=C(CSc1ccccn1)Nc1nonc1[N+](=O)[O-]`, the inhibition was 57.6% (active).
With `COc1ccccc1NC(=O)Nc1cnccn1` the inhibition was 111% (active).
In the case of `O=C(CSc1ncnc2[nH]ncc12)Nc1nc(-c2ccc(F)c(F)c2)cs1`, the inhibition is reported as 46% (active).
In the case of `CCCN(CCC)C(=S)NC(=O)c1ccc(-c2ccccc2)cc1`, the inhibition is reported as 52.6% (active).

From PubChem BioAssay AID1578 (Sanford-Burnham Center for Chemical Genomics, 2009)
